Results: PubChem BioAssay (Tox21)
“And” between values parts separate entries of the source, which are not always exact repeats. Equal values may be shown once. Records with an inconclusive call do not appear. A number with no mark means an inactive call. The source made the active and inactive calls. Calls follow the shape of the dose curve; as a rule, active = well fitted cell-killing curve with a large enough effect in the repeat runs; inconclusive = weak or mixed curves; inactive = no such curve, though single readings can be large or run the other way.

Assay: qHTS assay for identifying genotoxic compounds that show differential cytotoxicity against isogenic chicken DT40 cell lines with known DNA damage response pathways - Rad54/Ku70 mutant cell line (AID 743015); also: nearly all actives have a fitted effect of over 60% in size
Conditions: DT40 Rad54/Ku70 mutant viability, CellTiter-Glo, 40 h; series mostly up to 66.8 µM; activity change, negative = cytotoxicity: at the top concentration
% is scaled to controls: 0 for no effect and ±100 for the full control effect; potency is read from the fitted curve at half-maximal effect.

Structure (SMILES) | Potency | activity change, negative = cytotoxicity [%]
CS(=O)(=O)OCC(O)C(O)COS(C)(=O)=O (stereo not given) | 23.7 µM (active) | 
CCC(Cc1c(I)cc(I)c(O)c1I)C(=O)O (stereo not given) |  | -12.9
CC(CN(C)C)CN1c2ccccc2S(=O)(=O)c2ccccc21 (stereo not given) |  | -4.99
O=C1NC(=O)[C@H]2[C@@H]1[C@@H]1C=C[C@H]2C1 |  | 1.84
S=C=Nc1ccc(N=C=S)cc1 |  | 9.56
N[C@H](CCC(=O)O)C(=O)O |  | 7.93
CCC(C)[C@H]1O[C@]2(C=C[C@@H]1C)C[C@@H]1C[C@@H](C/C=C(\C)[C@@H](O[C@H]3C[C@H](OC)[C@@H](O[C@H]4C[C@H](OC)[C@H](NC(C)=O)[C@H](C)O4)[C@H](C)O3)[C@@H](C)/C=C/C=C3\CO[C@@H]4[C@H](O)C(C)=C[C@@H](C(=O)O1)[C@]34O)O2 (stereo not given in full) | 1.68 µM (active) and 3.35 µM (active) | 
CN1CCCC(CN2c3ccccc3Sc3ccccc32)C1 (stereo not given) | 9.44 µM (active) | 
CCCC(=O)Nc1ncnc2c1ncn2[C@@H]1O[C@@H]2COP(=O)(O)O[C@H]2[C@H]1OC(=O)CCC |  | 2.42
CC(=C\c1ccccc1)/C=C1/SC(=S)N(CC(=O)O)C1=O |  | 2.32
O=P(O)(O)OC[C@H]1O[C@](O)(COP(=O)(O)O)[C@@H](O)[C@@H]1O |  | 1.01
COc1cc2c(cc1OC)[C@@H](c1ccccc1)CN(C)CC2 |  | -19.1
CCN(CC)CCC(=O)N1c2ccccc2Sc2ccc(Cl)cc21 | 11.9 µM (active) | 
NCCCC[C@H](N)C(=O)O |  | 6.65
CCCC(=O)N1CCCN(c2nc(N)c3cc(OC)c(OC)cc3n2)CC1 |  | -2.47
